This passage reports growth results from PubChem BioAssay (NCI).

Some test systems named below: T-47D breast; BT-549 breast; MDA-MB-435 melanoma; SW-620 colon; MCF7 breast; HCT-116 colon; KM12 colon; MDA-MB-468 breast; HCC-2998 colon.
What all share (assay): NCI-60 one-dose screen, 48 h (100 = growth as untreated, 0 = no growth, -100 = all killed)
Conditions in all cases: 10 µM

The panel holds about 83,000 compounds, 20% with a hit somewhere; the sample as a whole holds those more often.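 Assay: single dose, 48 h. Readout: percent growth (0 = no net growth; negative = cell death). Active: <10.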 Unmarked numbers belong to inactive results. Active and inactive are the calls of the source.

In the case of `S=c1nc(-c2ccccc2)cc(-c2cc3ccccc3nc2Cl)[nH]1`, the growth in the experiment with T-47D breast is 78.1%; in the experiment on BT-549 breast, 51.9%; with MDA-MB-435 melanoma, -10.8% (active); in the experiment with SW-620 colon, 48.3%; in the experiment with MCF7 breast it was 45.1%; with HCT-116 colon it was 31.5%. Besides, the results for the growth with KM12 colon and with MDA-MB-468 breast were 64.2% and 66.8%, respectively.

For `COc1cccc(/C=N/NC(=O)c2ccc3nc(-c4ccc(Cl)cc4)[nH]c3c2)c1O`, the growth in the experiment with T-47D breast is -33.2% (active); in the experiment with BT-549 breast, -96.7% (active); in the experiment with MDA-MB-435 melanoma, -89.3% (active); with SW-620 colon, -77.1% (active); with MCF7 breast, -78.5% (active); in the experiment on HCT-116 colon, -90.3% (active). Also, the growth in the experiment on HCC-2998 colon is -98% (active); in the experiment with KM12 colon, -85.2% (active); in the experiment on MDA-MB-468 breast, -96.1% (active).

Turning to `CS(=O)(=O)Nc1ccc(-c2ccc3c(c2)ncn3-c2ccc(NC(=O)Nc3ccc(Br)cc3)cc2)cc1`, the growth in the experiment with T-47D breast is -8.48% (active); in the experiment with BT-549 breast, -36.5% (active); with MDA-MB-435 melanoma it was -18% (active); in the experiment with SW-620 colon, 1.27% (active); in the experiment on MCF7 breast it was -35.1% (active); in the experiment with HCT-116 colon, 2.46% (active). For the same compound, in the experiment on KM12 colon, the growth was 2.79% (active).

As to `CC(=O)Nc1ccc(-n2cnc3cc(-c4ccc(O)cc4)ccc32)cc1C`, the growth with T-47D breast is 32.6%; in the experiment on BT-549 breast, 50.7%; in the experiment on MDA-MB-435 melanoma it was -13.2% (active); in the experiment on SW-620 colon, 44.2%; in the experiment on MCF7 breast it was 50.9%; in the experiment on HCT-116 colon, 70%. The results for the growth in the experiment with KM12 colon and with MDA-MB-468 breast were 22.1% and -7.11% (active), respectively.

Regarding `Cc1ccc(-c2nc(Nc3ccccc3C(=O)O)c3ccccc3n2)cc1`, the growth in the experiment with T-47D breast is 10.7%; in the experiment with BT-549 breast, -23.5% (active); with MDA-MB-435 melanoma, 23.4%; in the experiment on SW-620 colon, 14.5%; in the experiment with MCF7 breast, 7.7% (active); in the experiment with HCT-116 colon, 6.7% (active). Further, the growth in the experiment with KM12 colon was 8.37% (active); in the experiment with MDA-MB-468 breast it was -26.9% (active).

Turning to `Cc1cccc2cc(-c3cc(-c4ccccc4)nc(=O)[nH]3)c(Cl)nc12`, the growth is 76.7% in the experiment on T-47D breast; 84.4% with BT-549 breast; 99.8% with MDA-MB-435 melanoma; 87.7% with SW-620 colon; 29.3% in the experiment on MCF7 breast; 63.4% with HCT-116 colon. Also, the figures for the growth in the experiment with KM12 colon and in the experiment with MDA-MB-468 breast were 73.5% and 83.6%, respectively.

In the case of `COc1cccc(COc2ccc(/C=C3\Oc4cc(O)ccc4C3=O)cc2)c1`, the growth in the experiment with T-47D breast was 44.3%; in the experiment with BT-549 breast it was 15.3%; in the experiment on MDA-MB-435 melanoma it was 37.2%; in the experiment with SW-620 colon, 36%; in the experiment with MCF7 breast, 37.8%; in the experiment on HCT-116 colon it was 1.73% (active). Besides, the growth is 26.1% in the experiment with KM12 colon and 12.2% in the experiment with MDA-MB-468 breast.

Take `COc1ccc([C@H]2C(C(=O)c3ccc(Cl)cc3)C3(N[C@@H]2c2ccccc2)C(=O)Nc2ccc(Cl)cc23)cc1` (some centres not stated): the growth was 9.93% (active) with T-47D breast; 7.71% (active) with BT-549 breast; -57.5% (active) in the experiment on MDA-MB-435 melanoma; 4.15% (active) with SW-620 colon; -4.24% (active) in the experiment on MCF7 breast; 2.1% (active) in the experiment on HCT-116 colon. For the same compound, the growth with KM12 colon was -23.4% (active); in the experiment with MDA-MB-468 breast it was -3.62% (active).

Take `C=CCn1c(SCC(=O)Nc2ccc(C(=O)/C=C/c3ccccc3)cc2)nnc1-c1c[nH]c2ccccc12`: the growth with T-47D breast was 20.8%; with BT-549 breast, 45.6%; with MDA-MB-435 melanoma, -13.5% (active); in the experiment on SW-620 colon, -28.2% (active); in the experiment with MCF7 breast, -67.7% (active); in the experiment on HCT-116 colon, -52.4% (active). In addition, the growth was -69.4% (active) in the experiment with HCC-2998 colon, 6.81% (active) with KM12 colon and -7.8% (active) in the experiment with MDA-MB-468 breast.

Take `CNC(=O)c1cc(-c2ccc(NC(=O)Nc3ccc(C)cc3)cc2)nc2cccnc12`: the growth was 89.6% with T-47D breast; 104% in the experiment with BT-549 breast; 109% in the experiment with MDA-MB-435 melanoma; 104% in the experiment with SW-620 colon; 45.6% with MCF7 breast; 89.7% in the experiment with HCT-116 colon. Besides, the growth was 102% in the experiment on KM12 colon and -14.3% (active) in the experiment with MDA-MB-468 breast.

As for `Cc1ccc2nc(COc3ccc(C(=O)NNC(=S)NCCc4ccccc4)cc3)[nH]c2c1`, the growth with T-47D breast was 74%; in the experiment on BT-549 breast, 105%; with MDA-MB-435 melanoma, 98.5%; with SW-620 colon, 96.3%; with MCF7 breast it was 50.5%; in the experiment on HCT-116 colon it was 57.3%. Besides, the results for the growth with KM12 colon and in the experiment with MDA-MB-468 breast were 63.4% and 15.5%, respectively.

Regarding `COc1ccc(N(C)c2cc(C#N)nc3ccccc23)cc1/C=C/C(=O)NO`, the growth in the experiment on T-47D breast is -10.8% (active); with BT-549 breast it was -49.4% (active); with MDA-MB-435 melanoma it was -70.5% (active); in the experiment with SW-620 colon, -37.5% (active); in the experiment on MCF7 breast, -20.8% (active); with HCT-116 colon, -9.52% (active). In addition, the growth was -37.1% (active) with KM12 colon and -86.1% (active) in the experiment on MDA-MB-468 breast.

Regarding `COc1cccc(-c2ccc(/C=N/NC(=O)c3[nH]c4ccc(Br)cc4c3-c3ccccc3)o2)c1`, the growth is 54.7% with T-47D breast; 25.8% with BT-549 breast; -30.7% (active) in the experiment with MDA-MB-435 melanoma; 24.6% in the experiment with SW-620 colon; -7.28% (active) with HCT-116 colon; 11.8% in the experiment on HCC-2998 colon. Moreover, the growth in the experiment on KM12 colon was 10.8%; with MDA-MB-468 breast, -2.92% (active).

Take `Cc1ccc(/C=C/C(=O)c2ccc(NC(=O)CSc3nnc(-c4c[nH]c5ccccc45)n3-c3ccccc3)cc2)c(C)c1`: the growth in the experiment with T-47D breast was 36.9%; with BT-549 breast, 52.8%; with MDA-MB-435 melanoma, 49.5%; with SW-620 colon it was 33.2%; in the experiment on MCF7 breast, 3.33% (active); in the experiment on HCC-2998 colon, 74.1%. Also, the growth in the experiment on KM12 colon is 66.6%.
